Screening results: PubChem BioAssay, NMMLSC
Shown are actives, neighbours in structure and some others; about 0.93% of the full set was active somewhere.
LAP4 TOR yeast = alters LAP4-GFP fluorescence in TOR pathway yeast screen. AID 2023. S. cerevisiae LAP4-GFP multiplex, flow cytometry GFP, 3 h; median GFP as percent of DMSO wells. GFP response vs DMSO, % at 10 µM. 320,000 compounds, 0.34% hits;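 active = GFP response vs DMSO above a set limit, about the screen mean plus 3 SD, cut at about 150% in these data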
RPL19A TOR yeast = alters RPL19A-GFP fluorescence in TOR pathway yeast screen | percent response vs DMSO, % at 10 µM | 330,000 compounds, 0.3% hits | AID 2025 | S. cerevisiae RPL19A-GFP strain, flow cytometry, 3 h; stronger effect = lower value;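 active = percent response vs DMSO below 50%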;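 note: median channel GFP fluorescence of the barcoded RPL19A-GFP strain; ratio of sample median GFP to plate DMSO average so 100% = DMSO; lower means less RPL19A-GFP as with rapamycin TOR inhibition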
CIT2-GFP yeast = yeast TOR pathway CIT2-GFP modulation | GFP response vs DMSO, % at 10 µM | S. cerevisiae CIT2-GFP strain, flow cytometry, 3 h; 100 means same as DMSO wells | 320,000 compounds, 0.065% hits | AID 2029;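 active = GFP response relative to DMSO above a set limit, near the screen mean plus 3 SD, cut at about 150% in these data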;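 note: ratio of well median GFP fluorescence to mean of DMSO wells on the plate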
AGP1-GFP MLPCN = yeast TOR pathway AGP1-GFP modulation; S. cerevisiae AGP1-GFP multiplex flow cytometry, 3 h; GFP as percent of DMSO wells; GFP response vs DMSO, % at 10 µM; 320,000 compounds, 0.02% hits; AID 2066;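 active = GFP response relative to DMSO above a set limit, near screen average plus 3 SD, cut at about 150% in these data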;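 note: median GFP channel fluorescence of the gated AGP1 strain per well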
MEP2-GFP yeast = yeast TOR pathway MEP2-GFP modulation | S. cerevisiae MEP2-GFP strain, flow cytometry GFP, 3 h; 100% = DMSO control level | AID 2016 | 330,000 compounds, 0.51% hits | GFP response vs DMSO, % at 10 µM;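 active = GFP response versus DMSO above a set limit, roughly screen mean plus 3 SD, cut at about 180% in these data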;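 note: median GFP fluorescence of the barcode-gated MEP2-GFP cells per well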
LAP4-GFP pick2 = reconfirmed LAP4-GFP TOR pathway modulator in yeast. shares compounds with LAP4 TOR yeast. S. cerevisiae LAP4-GFP strain, flow cytometry GFP, 3 h. GFP response vs DMSO, % at 10 µM. 590 compounds, 20% hits;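 active = GFP signal as percent of the solvent control above about 150%, meaning raised reporter expression, limit read from the data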;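 note: ratio of well median GFP fluorescence to plate DMSO mean so 100% = DMSO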
MEP2 cherry2 = yeast MEP2-GFP modulation, second cherry pick. AID 2622. S. cerevisiae MEP2-GFP strain, flow cytometry GFP, 3 h. 590 compounds, 10% hits. shares compounds with LAP4 TOR yeast. GFP response vs DMSO, % at 10 µM;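 active = GFP signal above 150% of the solvent control wells, that is a rise of more than half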;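 note: median channel GFP fluorescence of all gated yeast cells per well; ratio of median GFP to plate DMSO average so 100% = DMSO level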
RPL19A GFP CP2 = yeast RPL19A-GFP TOR reporter modulation, second cherry pick; shares compounds with LAP4 TOR yeast; S. cerevisiae RPL19A-GFP strain, flow cytometry GFP, 3 h; stronger effect = lower value; 100% means same as DMSO wells; GFP response vs DMSO, % at 10 µM; 590 compounds, 3% hits;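 active = under 65% GFP response relative to DMSO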;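 note: median GFP channel fluorescence per well over the all cells gate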
CIT2-GFP pick2 = reconfirmed modulator of CIT2-GFP TOR reporter in yeast. shares compounds with LAP4 TOR yeast. S. cerevisiae CIT2-GFP strain, flow cytometry GFP, 3 h; DMSO control wells read 100%. GFP response vs DMSO, % at 10 µM. 590 compounds, 8% hits;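 active = GFP response vs DMSO above about 150%, limit read from the data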;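 note: median green fluorescence per well over all gated yeast cells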
AGP1 GFP CP2 = yeast AGP1-GFP TOR reporter modulation, second cherry pick | 590 tested, under 10 active | S. cerevisiae AGP1-GFP strain, flow cytometry GFP, 3 h | shares compounds with LAP4 TOR yeast | AID 2643 | percent response vs DMSO, % at 10 µM;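 active = over 150 percent of DMSO response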;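 note: median GFP channel fluorescence over all cells without mother daughter split; sample median GFP divided by mean DMSO control so 100% equals DMSO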
s288c autofluor = yeast s288c autofluorescence artifact, counter-screen; fluorescence change (kMESF span) at 33 µM; shares compounds with LAP4 TOR yeast; S. cerevisiae s288c, 520 nm autofluorescence, flow cytometry, 3 h; stronger effect = higher value; zero means same as solvent-only cells; 610 tested, under 10 active;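 active = fluorescence span over the dose series, or activity score, above about 33, limit read from the data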
Active calls of the source: *; x = no result shown.

SMILES | LAP4 TOR yeast | RPL19A TOR yeast | CIT2-GFP yeast | AGP1-GFP MLPCN | MEP2-GFP yeast | LAP4-GFP pick2 | MEP2 cherry2 | RPL19A GFP CP2 | CIT2-GFP pick2 | AGP1 GFP CP2 | s288c autofluor
O=C(/C=C/c1cccs1)N1CCCC1 | 94 | 97 | 94 | 100 | 98 | x | x | x | x | x | x
CCCN1C2CCCC1CC(NC(=O)c1ccc(Br)cc1)C2 (centres undefined) | 86 | 104 | 104 | 105 | 98 | x | x | x | x | x | x
O=C(Oc1ccnc2cc(Cl)ccc12)N1CCOCC1 | 99 | 101 | 104 | 95 | 108 | 100 | 98 | 99 | 97 | 99 | 0
CCCc1cc(=O)oc2c(CN3CCCC3)c(O)c(Cl)cc12 | 94 | 92 | 100 | 78 | 109 | x | x | x | x | x | x
O=C(NC(=S)NNC(=O)[C@H]1C[C@@H]1c1ccccc1)c1cccc(F)c1 | 153* | 89 | 96 | 102 | 101 | x | x | x | x | x | 1.3
O=C1c2cccc3cccc(c23)C(=O)N1c1nccs1 | 84 | 89 | 94 | 91 | 95 | x | x | x | x | x | x
Cc1ccc(S(=O)(=O)N2CC(C(=O)O)=CC[C@H]2c2ccc(Cl)cc2)cc1 | 159* | 97 | 89 | 83 | 89 | 111 | 93 | 97 | 97 | 95 | -0.31
O=c1n(Cc2ccccc2)nc2n1-c1ccccc1SC2 | 118 | 100 | 92 | 109 | 98 | x | x | x | x | x | x
C=CC[C@H](CC(=O)N[C@H](CO)Cc1ccccc1)C(=O)N[C@H](COC(=O)[C@H](CC=C)CC(=O)OC(C)(C)C)Cc1c[nH]c2ccccc12 | 94 | 91 | 87 | 88 | 95 | x | x | x | x | x | x
COC(=O)Nc1ccc(S(=O)(=O)N2CCCC(C(=O)N3CC(C)OC(C)C3)C2)cc1 (centres undefined) | 110 | 97 | 99 | 104 | 99 | x | x | x | x | x | x
CCCN(CCC)c1nc(C#N)nc(N(CCC)CCC)n1 | 90 | 51 | 87 | 75 | 131 | 103 | 102 | 99 | 107 | 102 | x
CCCn1c(C)cc(C(=O)CN2C(=O)c3ccccc3C2=O)c1C | 100 | 61 | 93 | 96 | 135 | 96 | 103 | 100 | 99 | 99 | x
CC(=O)N(C1=C(Cl)C(=O)c2ccccc2C1=O)C1CCCCC1 | 45 | 8.2* | 68 | 8 | 69 | x | x | x | x | x | 7.1
O=C1C=CC(=O)N1c1ccc(Sc2ccc([N+](=O)[O-])cc2)cc1 | 162* | 85 | 85 | 69 | 102 | x | x | x | x | x | 3
COCc1nc2c([nH]1)c(=O)n(C)c(=O)n2CC(C)C | 100 | 100 | 79 | 85 | 97 | x | x | x | x | x | x
O=C(COc1ccccc1)NNC(=S)NC(=O)c1ccc(Cl)cc1Cl | 219* | 109 | 92 | 98 | 119 | 260* | 185* | 83 | 122 | 117 | 1.4
CC(C)(CNC(=O)CCC1CCCC1)CNC(=O)CCC1CCCC1 | 107 | 96 | 98 | 110 | 103 | x | x | x | x | x | x
NC(=O)COc1ccc(C(=O)/C=C2/C(=O)Nc3ccccc32)cc1 | 103 | 94 | 109 | 105 | 91 | x | x | x | x | x | 0.91
O=C(NCCc1ccccc1)c1cnc2n(c1=O)CCS2 | 96 | 99 | 112 | 101 | 108 | x | x | x | x | x | x
NC(=O)C1CCN(C(=O)c2cc(Cl)c3c(c2)OCCO3)CC1 | 183* | 83 | 71 | 99 | 95 | 99 | 98 | 101 | 106 | 100 | x
CCN(CC)c1ccc(/C=C2/C(=O)c3ccc(C(=O)O)cc3C2=O)cc1 | 298* | 134 | 231* | 124 | 365* | 285* | 377* | 119 | 250* | 110 | 21
CC1=NN(c2ccccc2)C(=O)/C1=C/c1c(C)[nH]n(-c2ccc(C)cc2)c1=O | 98 | 92 | 88 | 90 | 92 | 97 | 103 | 106 | 100 | 102 | x
COc1ccc(/C(C)=N/Nc2ccccc2Cl)c(O)c1 | 94 | 63 | 97 | 46 | 146 | 98 | 108 | 107 | 109 | 97 | x
N/C(=N/O)c1ccccc1N1CCC(Cc2ccccc2)CC1 | 101 | 106 | 108 | 109 | 109 | x | x | x | x | x | x
CC1=C(C(=O)N2CCCC(N3CCN(c4cccc(Cl)c4)CC3)C2)OCCO1 (centres undefined) | 81 | 108 | 117 | 104 | 110 | x | x | x | x | x | x
SMILES | LAP4 TOR yeast | RPL19A TOR yeast | CIT2-GFP yeast | AGP1-GFP MLPCN | MEP2-GFP yeast | LAP4-GFP pick2 | MEP2 cherry2 | RPL19A GFP CP2 | CIT2-GFP pick2 | AGP1 GFP CP2 | s288c autofluor
COc1cccc(OC)c1C(=O)NC(=S)NNC(=O)[C@H]1C[C@@H]1c1ccccc1 | 87 | 98 | 90 | 85 | 92 | x | x | x | x | x | x
O=C(/C=C/c1ccc(F)cc1)NC(=S)NNC(=O)c1cnccn1 | 261* | 83 | 87 | 75 | 122 | x | x | x | x | x | 1.4
Cn1c(=NC(=O)CS(=O)(=O)c2ccccc2)sc2cc([N+](=O)[O-])ccc21 | 98 | 95 | 91 | 98 | 100 | x | x | x | x | x | x
O=S(=O)(Nc1cc(F)ccc1F)c1cccc2nonc12 | 100 | 99 | 103 | 104 | 102 | x | x | x | x | x | x
COc1ccccc1CCC(=O)Nc1ccc2c(c1)CN(Cc1ccc(CO)o1)CC2 | 81 | 98 | x | 93 | 104 | x | x | x | x | x | x
CCCCNC(=O)c1ccc(NC(=O)CC2SC(N3CCCC3)=NC2=O)cc1 (centres undefined) | 117 | 111 | 106 | 107 | 108 | x | x | x | x | x | x
CC(=O)c1ccc(-c2ccccc2OC(F)(F)F)o1 | 103 | 95 | 93 | 96 | 93 | x | x | x | x | x | x
O=C(NCC1CCCO1)c1ccc2c(c1)N(Cc1ccccc1)CCS2 (centres undefined) | 95 | 100 | 100 | 102 | 98 | x | x | x | x | x | x
CCS(=O)(=O)Nc1cccc(-c2ccc3nnc(-c4cccnc4)n3n2)c1 | 171* | 79 | 101 | 120 | 88 | 99 | 103 | 100 | 102 | 100 | x
COc1ccccc1NS(=O)(=O)c1cccc(C(=O)N2CCCC2)c1 | 107 | 98 | 96 | 102 | 105 | x | x | x | x | x | x
Fc1ccccc1N=C1NN=C(c2ccccc2)CS1 | 109 | 112 | 105 | 99 | 104 | x | x | x | x | x | x
